# An excerpt weighted towards active compounds, which were near 7.5% of everything screened.
# Rab9 promoter act – activators of Rab9 promoter. Huh7 Rab9 promoter-luciferase reporter, luminescence, 24 h. Potency, µM (highest dose often 9.22 µM), without a hit: top-dose activation, negative = inhibition, most hits filed as activators. actives 2.8% (n = 320,000). AID 485297; also: % of control where 0% means no effect; nearly all actives have a fitted effect of over 60% in size
#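 Cells were plated at 1500 per well in reduced-serum medium with 10% FBS and left 2 h. Compound in DMSO was then added for 24 h at 37 °C. Reporter signal was read by luminescence after 10 min with luciferase detection reagent.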
# FLuc counter – inhibits or activates purified firefly luciferase, miR-21 counter-screen. actives 6.9% (n = 360,000). Potency, µM (highest dose often 57.5 µM), inactives show at the highest dose activity change, negative = inhibition, hits mostly inhibitors. P08659. purified FLuc, Km substrates, luminescence inhibition;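 also: plate controls were vehicle for no effect and reference inhibitor for full effect; nearly all actives have a fitted effect of over 55% in size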
# Target sequence (P08659 whole entry, looked up): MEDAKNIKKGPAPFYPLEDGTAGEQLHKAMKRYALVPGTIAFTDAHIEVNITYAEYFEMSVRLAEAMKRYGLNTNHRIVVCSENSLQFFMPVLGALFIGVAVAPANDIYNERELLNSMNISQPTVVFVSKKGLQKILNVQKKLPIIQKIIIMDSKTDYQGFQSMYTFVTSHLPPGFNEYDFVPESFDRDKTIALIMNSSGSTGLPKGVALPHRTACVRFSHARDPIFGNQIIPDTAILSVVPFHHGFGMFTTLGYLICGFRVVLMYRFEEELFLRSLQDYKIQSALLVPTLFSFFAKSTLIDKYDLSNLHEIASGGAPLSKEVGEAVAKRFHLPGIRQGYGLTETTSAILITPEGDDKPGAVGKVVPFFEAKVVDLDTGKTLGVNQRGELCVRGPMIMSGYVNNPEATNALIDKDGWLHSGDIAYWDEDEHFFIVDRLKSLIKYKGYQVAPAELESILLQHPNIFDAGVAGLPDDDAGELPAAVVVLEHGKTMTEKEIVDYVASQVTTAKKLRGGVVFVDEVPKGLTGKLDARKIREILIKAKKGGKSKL
#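 Biochemical qHTS of compounds, final roughly 60 µM downward over six points, against 10 nM purified firefly luciferase using Km concentrations of substrates (10 uM D-luciferin, 10 uM ATP) in Tris acetate pH 7.5 buffer; luminescence output.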
# SMN2 splice enh – SMN2 splice variant enhancement; Potency, µM (titrated, usually from 46.1 µM), without a hit: at the top dose activity change, positive = activation, hits mostly activators; actives 2.8% (n = 210,000); HEK293 SMN2-luciferase splicing reporter, luminescence, 30-36 h; AID 1458; also: % of control where 0% means no effect; nearly all actives have a fitted effect of over 55% in size
#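 qHTS luciferase splicing reporter: luminescence rises when SMN2 exon 7 is included in transfected HEK293 cells. Compound exposure lasted 30-36 h at 37C, with 4.5 mM final sodium butyrate as control, followed by a ONE-Glo read.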
# Luc counter – Kinase-Glo luciferase inhibition (counter-screen) | AID 1379 | actives 0.28% (n = 200,000) | Q27757 | Kinase-Glo luciferase, ATP luminescence, 8 min | Potency, µM (titrated, usually from 38.3 µM), for inactives: at the highest dose activity change, negative = inhibition, hits mostly inhibitors; also: % is scaled to controls: 0 for no effect and ±100 for the full control effect; nearly all actives have a fitted effect of over 60% in size
#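 Recombinant Kinase-Glo luciferase, 10 uM ATP (linear range), luciferin; imidazole pH 7.2 / KCl / MgCl2 / Tween / BSA buffer; 8 min RT; luminescence.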
# NPC1 promoter act – activates the NPC1 promoter. Huh7 NPC1 promoter luciferase reporter, 24 h. Potency, µM (top dose mostly 9.22 µM), inactives show at the highest dose activation, usual class: activators. actives 2.4% (n = 320,000). AID 485313; also: % of control where 0% means no effect; nearly all actives have a fitted effect of over 60% in size
#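 Luciferase expression driven by the NPC1 promoter was measured in stably transfected Huh7 cells after a 24 h compound incubation, using a luciferase reagent and a luminescence read.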
# ELG1 genotox – genotoxicity induction in ELG1-luciferase HEK293T cells; HEK293T ELG1-luciferase reporter, luminescence, 16 h; Potency, µM (doses to about 46 µM), inactives show top-dose activity change, positive = activation, usual class: activators; actives 1.3% (n = 330,000); AID 504466; also: % of control where 0% means no effect; nearly all actives have a fitted effect of over 60% in size
#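 16 hr compound incubation (37 °C, 5% CO2) of HEK293T cells carrying luciferase-tagged ELG1; luciferase then measured by ONE-Glo luminescence after 30 min at RT.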
# * hit, by the source's call; u = inconclusive; x = no result shown; [ ] = dose if it differs, or a comment. Calls follow the shape of the dose curve; as a rule, active = well fitted curve in the direction sought with a large enough effect; inconclusive = small, poorly fitted or top-dose-only effect, or another doubt; inactive = no such curve, though single readings can be large; an effect the other way counts as inactive or inconclusive. Potency is read from the fitted curve at half-maximal effect.
SMILES,Rab9 promoter act,FLuc counter,SMN2 splice enh,Luc counter,NPC1 promoter act,ELG1 genotox
COc1ccc(NC(=O)c2ccc3c(c2)N(C)CCS3)cc1,4µM*,3.4µM*,x,x,2µM*,u
CC(C)OC(=O)CSc1nnc(-c2ccc(Cl)cc2Cl)o1,-1%,11µM*,18%,-1%,6%,-3%
Cc1ccc(SCC(=O)N/N=C/c2ccco2)cc1,0%,1%,x,x,-2%,-1%
Cn1ccc(NC(=O)c2ccc([N+](=O)[O-])cc2)n1,1%,3%,x,x,3%,0%
COc1cccc(-c2cc(C(=O)NCC3CCCO3)c3cc(Br)cc(C)c3n2)c1 (stereo not given),5%,2.7µM*,x,x,-7%,u
COc1ccccc1OC(=O)CCc1nc2ccccc2s1,-1%,19µM*,-7%,-20%,4%,-5%
N#CCSc1ccc2nc(-c3ccccc3)cn2n1,2µM*,7.6µM*,x,x,2.8µM*,u
Cc1c(C)c2ccc(OCC(=O)Nc3ccccn3)cc2oc1=O,3.5µM*,0.34µM*,x,x,0.89µM*,0.46µM*
C=CCn1c(SCC(=O)Nc2cccnc2Cl)nnc1-c1ccc(C(C)(C)C)cc1,3%,21µM*,x,x,-2%,-3%
CCC(=O)Nc1nc2ccc(S(C)(=O)=O)cc2s1,15%,-6%,35%,2%,-1%,7%
COc1ccccc1OCCNC(=O)c1cccc(S(=O)(=O)NCc2ccccc2)c1,-7%,-1%,x,x,-3%,0%
CC1=C(/C=C/C(C)=C/C=C/C(C)=C\CO)C(C)(C)CCC1,x,x,-2%,x,x,x
O=C(Nc1ccc(S(=O)(=O)N2CCOCC2)cc1)c1ccc(Br)o1,-7%[1.84 µM],1%,-22%,-1%,2%,-4%
COC(=O)CNC(=O)[C@@]1(C)C=C[C@@H](Cc2ccccc2)N1C(C)=O,x,x,14µM*,-24%,x,x
COc1ccc(NC(=O)CN(C)C(=O)c2cc(-c3ccc(Cl)cc3)nc3ccccc23)cc1,-1%,24µM*,x,x,2%,-43%
COc1ccc(OC)c(S(=O)(=O)N/N=C\c2ccc3c(c2)OCO3)c1,21%,9.5µM*,x,x,26%,u
Cc1ccc(OCC(=O)N2CCCCCC2)c(C)c1,13%,-22%,7.1µM*,4%,19%,u
CC1CCN(c2nn3c(=O)c(C(=O)NCCc4ccc(Cl)cc4)cnc3s2)CC1,x,1%,x,x,x,x
CCS(=O)(=O)c1ccc(-c2csc(-c3ccccc3)n2)c(Cl)c1Cl,-1%,24µM*,-50%,-2%,8%,21µM*
O=C(c1ccc(Cl)cc1)c1cnc(-c2ccc(Cl)cc2)s1,25%,2%,u,-4%,16%,7%
O=C(O)c1ccc(-c2ccccc2)[nH]c1=O,-4%,1%,x,x,2%,2%
COc1ccccc1CC(=O)O/N=C(\N)c1ccccn1,21%,-17%,x,x,1%,6%
S=C(NC1CCCCC1)N1CCCCC1,-3%,0%,x,x,-2%,-1%
O=C(CSc1nnc(NC(=O)Cc2ccccc2)s1)NCC1CCCO1 (stereo not given),-9%,-5%,-12%,2%,-2%,-2%
O=C(CN1CCCC1c1cccs1)N1CCN(S(=O)(=O)c2cccc(F)c2)CC1 (stereo not given),0%,5%,x,x,2%,2%
SMILES,Rab9 promoter act,FLuc counter,SMN2 splice enh,Luc counter,NPC1 promoter act,ELG1 genotox
Cc1ccc(-n2ncc3c(Nc4cccc(C(F)(F)F)c4)ncnc32)cc1C,x,15µM*,x,x,x,x
N#Cc1ccccc1NS(=O)(=O)c1ccc(N2CCCCS2(=O)=O)cc1,x,-5%,x,x,x,x
Cc1ccc(OCC(=O)Nc2cccc(-c3nc4ccccc4o3)c2C)cc1C,x,-1%,0%,x,x,x
NC(=O)N/N=C/c1cn(-c2ccccc2)nc1-c1ccccc1,17%,6.7µM*,u,u,19%,u
Cc1ccc2c(c1)/C(=N/OC(=O)c1ccc(F)cc1)CCS2,2%,6µM*,6%,-7%,-2%,-3%
Cc1ccc2c(=O)cc(C(=O)Nc3nc4ccc(Cl)cc4s3)oc2c1C,x,-19%,-4%,x,x,x

# Source: PubChem BioAssay
